# Results: PubChem BioAssay (NCI)
# About 83,000 compounds went through this panel and 20% of them were active in at least one assay; those are over-represented in the sample as a whole.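 Single-concentration screen, 48 h exposure, 96-well plates. Endpoint: percent growth. Below 10 = active.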 A number with no mark means an inactive call. Active and inactive are the calls of the source.
# Tests used:
# Test in all cases: NCI-60 one-dose screen, 48 h (100 = growth as untreated, 0 = no growth, -100 = all killed)
# Settings in all cases: 10 µM
# DU-145 prostate = tested on: DU-145 prostate
# K-562 leukemia = tested on: K-562 leukemia
# MALME-3M melanoma = tested on: MALME-3M melanoma
# MDA-MB-231 breast = tested on: MDA-MB-231 breast
# RXF 393 renal = tested on: RXF 393 renal
# SF-268 CNS = tested on: SF-268 CNS
# SF-295 CNS = tested on: SF-295 CNS
# SF-539 CNS = tested on: SF-539 CNS
# UACC-257 melanoma = tested on: UACC-257 melanoma
# M14 melanoma = tested on: M14 melanoma
# HCT-15 colon = tested on: HCT-15 colon
# HT29 colon = tested on: HT29 colon
# SNB-75 CNS = tested on: SNB-75 CNS
# SNB-19 CNS = tested on: SNB-19 CNS
# U251 CNS = tested on: U251 CNS
# PC-3 prostate = tested on: PC-3 prostate
# SK-MEL-5 melanoma = tested on: SK-MEL-5 melanoma
# UACC-62 melanoma = tested on: UACC-62 melanoma
# LOX IMVI melanoma = tested on: LOX IMVI melanoma
# SK-MEL-28 melanoma = tested on: SK-MEL-28 melanoma
SMILES,growth (DU-145 prostate),growth (K-562 leukemia),growth (MALME-3M melanoma),growth (MDA-MB-231 breast),growth (RXF 393 renal),growth (SF-268 CNS),growth (SF-295 CNS),growth (SF-539 CNS),growth (UACC-257 melanoma),growth (M14 melanoma),growth (HCT-15 colon),growth (HT29 colon),growth (SNB-75 CNS),growth (SNB-19 CNS),growth (U251 CNS),growth (PC-3 prostate),growth (SK-MEL-5 melanoma),growth (UACC-62 melanoma),growth (LOX IMVI melanoma),growth (SK-MEL-28 melanoma)
Cc1ccc([P+](Cc2ccccc2)(c2ccccc2)c2ccccc2)cc1,32.3%,2.63% (active),-10.8% (active),17.8%,45.7%,28.4%,-6.8% (active),23%,-28.6% (active),3.22% (active),87.4%,3.42% (active),6.53% (active),24.7%,10.1%,2.37% (active),-43% (active),1.54% (active),16.8%,24.4%
CCn1nc(-c2ccccn2)c2cccnc2c1=S,97%,35.7%,68.4%,53.3%,110%,94.8%,78.1%,89.1%,35.8%,65%,67.2%,51.9%,95.4%,93.9%,74.5%,38.4%,59.3%,81.2%,87.5%,89.4%
COc1ccc(-c2nnc(COc3ccc(NC(=O)Nc4ccccc4)cc3F)o2)cc1,83.3%,71.8%,84.1%,74.8%,94.5%,78.6%,98.6%,86.4%,96.8%,89.8%,88.2%,100%,68.2%,86.8%,85%,65.5%,89%,78%,89.6%,98.6%
CNC(=O)c1cc(Oc2ccc(NC(=O)Nc3ccc(Cl)c(OC(C)C)c3)c(F)c2)ccn1,76.8%,21.8%,38.3%,59.4%,87.6%,58.3%,33.3%,66.9%,26.9%,36.1%,41.4%,41.6%,75.3%,66.3%,58.8%,32.4%,4.12% (active),34.2%,45.2%,70.7%
COc1cc(CSc2nc3ccc(Cl)cc3c(=O)n2Cc2ccccc2)cc(OC)c1OC,40.8%,12.9%,38.9%,38.8%,13.1%,41%,28.9%,5.82% (active),46.5%,35.4%,24.9%,11.7%,-34.5% (active),61.1%,32.8%,55.1%,25.7%,16.2%,39.3%,43.7%
COc1cc(OC)cc(-c2ccc(-c3ccc(C(=N)N)cn3)o2)c1,21.6%,-59.9% (active),-79.9% (active),-83.2% (active),-69.9% (active),-20.3% (active),-70.5% (active),-69.1% (active),-80.6% (active),-77.9% (active),6.84% (active),-38.5% (active),-35.7% (active),33.3%,-80.9% (active),31.4%,-95.7% (active),-89.7% (active),-89.5% (active),-95.4% (active)
CC(=O)[C@H]1CC[C@H]2[C@@H]3CC[C@@H]4CC=C(C=O)C[C@]4(C)[C@H]3CC[C@]12C,98.7%,81.9%,96.2%,94.3%,112%,92.4%,93.2%,92.4%,96.2%,89.2%,96.7%,90.7%,80.5%,97.8%,88.5%,78.5%,90.3%,79.1%,93.7%,93.9%
CCCCCCCOc1cccc(/C=C2/C(=O)N=C3SCCCN32)c1,55.7%,37%,81.6%,65.8%,83.7%,85%,75.1%,92.7%,68.4%,71%,60.8%,63.9%,75.1%,63.4%,51%,70.4%,63.7%,54.9%,44.9%,82.3%
CCCn1c(=O)c2c(nc(-c3cccc(OCCCCl)c3)n2C)n(CCC)c1=O,61.3%,92.6%,62.2%,36.2%,37%,59.9%,15.3%,63%,82.1%,68.6%,69.1%,74.2%,-12.7% (active),32.9%,17%,62.3%,64.9%,78.9%,48.5%,81.7%
O=C(Cn1ccc(=O)[nH]c1=O)c1ccc([N+](=O)[O-])o1,92.3%,83.6%,57.8%,111%,118%,105%,92.7%,106%,81.5%,91.4%,94.7%,101%,103%,120%,95.2%,85.8%,90.7%,87%,80%,95.3%
Cc1ccc(NC(=O)/C=N/O)cc1C,104%,95.6%,108%,95.9%,99.6%,104%,85.4%,96.4%,96.4%,101%,98.1%,102%,84.4%,102%,89.8%,86.5%,97.6%,95.4%,101%,104%
Oc1ccccc1-c1nnc(Cn2c(Cc3cccc4ccccc34)nc3ccccc32)o1,106%,98.6%,87.1%,101%,108%,96.6%,93.9%,97.9%,100%,96.9%,94%,102%,88.8%,87.1%,99.2%,89.5%,96.3%,88.7%,89.3%,103%
N#Cc1c2c([nH]c(=O)c1C(N)=O)CCCCC2,115%,113%,90.5%,102%,108%,103%,101%,95.1%,96.7%,95.6%,105%,105%,104%,99%,98.3%,103%,95.8%,88.3%,101%,106%
Cc1nc2cc(-n3c(-c4ccc(F)cc4)nc4ccccc4c3=O)ccc2n1Cc1ccccc1,20.8%,8.27% (active),-45.1% (active),-25.5% (active),-31.3% (active),8.04% (active),47.1%,-72.6% (active),-18% (active),3.21% (active),3.41% (active),-23.8% (active),6.2% (active),37.9%,9.65% (active),9.75% (active),-77% (active),0.751% (active),6.97% (active),-60.3% (active)
COc1cccc2c1O/C(=C\c1ncc([N+](=O)[O-])n1C)C2=O,-11.9% (active),0.449% (active),-53% (active),-19.6% (active),-66.2% (active),-31.3% (active),-10.4% (active),-53% (active),-50.5% (active),-61.8% (active),5.88% (active),-20.7% (active),39.2%,-2.3% (active),-11.7% (active),-21.2% (active),-92.4% (active),-77.7% (active),-58.8% (active),-25.4% (active)
O/N=C1\CCC2CCCCC2C1 (stereo not given),113%,106%,98.2%,114%,104%,103%,93.6%,88.8%,107%,102%,99.6%,99.2%,71%,98.5%,107%,97.1%,102%,106%,98.2%,108%
